From PubChem BioAssay (EPA / NIEHS)
The source made the active and inactive calls. The calls were made as follows: active = hit-call score of the fitted dose curve at least 0.9, where 1 is the maximum; inactive = score below 0.9.

What was measured:
[1] = ATG_CRE_CIS: Attagene CIS-FACTORIAL HepG2 Assay for human cAMP Responsive Element (CRE) binding protein 3 (AID 2282926); conditions: HepG2 CRE cis-reporter, Attagene multiplexed mRNA; actives raise or lower the signal
How it was run: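 Transfected HepG2 were treated for 24 hours, then RNA was extracted and reporter cDNA amplified with sequence-specific primers. Labelled fragments were separated by capillary electrophoresis, and the CRE signal was fitted bidirectionally with DMSO as baseline.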

[2] = biological target: CCAAT/enhancer-binding protein beta (Homo sapiens) (UniProt P17676); experiment: ATG_C_EBP_CIS: Attagene CIS-FACTORIAL HepG2 Assay for human CCAAT/Enhancer Binding Protein (C/EBP) beta (AID 2282927); conditions: HepG2 Attagene cis-factorial transcription factor reporter; actives raise or lower the signal
Sequence of CCAAT/enhancer-binding protein beta (Homo sapiens) (P17676 whole entry, looked up): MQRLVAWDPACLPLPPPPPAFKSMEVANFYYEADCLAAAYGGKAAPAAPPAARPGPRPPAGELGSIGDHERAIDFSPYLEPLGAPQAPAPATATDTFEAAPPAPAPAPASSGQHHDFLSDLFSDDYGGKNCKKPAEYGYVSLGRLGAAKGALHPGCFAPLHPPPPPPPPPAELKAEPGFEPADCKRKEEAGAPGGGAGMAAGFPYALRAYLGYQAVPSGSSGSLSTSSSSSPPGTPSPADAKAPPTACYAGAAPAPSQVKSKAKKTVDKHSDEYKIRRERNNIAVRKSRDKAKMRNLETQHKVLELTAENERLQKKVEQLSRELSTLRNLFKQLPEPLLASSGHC
How it was run: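 Transiently transfected HepG2 (MRTU library, endogenous TF-driven promoters); 24 h dosing; total RNA → oligo(dT) RT → PCR → 6-FAM primer extension → HpaI digest → CE; fit bidirectionally vs DMSO.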

[3] = ATG_CMV_CIS: Attagene CIS-FACTORIAL HepG2 Assay for human CMV (Internal Marker) (AID 2282928); conditions: HepG2 CMV promoter reporter, transcription factor profiling; actives raise or lower the signal;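 also: endpoint acts as a background internal control marker rather than a target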
How it was run: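 HepG2 cells transiently transfected with multiple cis-regulated reporter units; 24 h compound exposure. Reporter mRNA quantified by RT-PCR, 6-FAM primer-extension labeling, HpaI digestion and capillary electrophoresis; bidirectional fitting against DMSO baseline.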

[4] = ATG_DR4_LXR_CIS: Attagene CIS-FACTORIAL HepG2 Assay for human Liver X Receptor (LXR), DR4 submotif (AID 2282929); conditions: HepG2 Attagene DR4 cis-reporter, mRNA transcription; actives raise or lower the signal
How it was run: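 Cells were transfected with multiple reporter transcription units, exposed to chemicals for 24 hours, then lysed for RNA. Reporter mRNA induction was measured by RT-PCR with capillary electrophoresis detection and fitted in both directions relative to DMSO.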

[5] = ATG_AP_1_CIS: Attagene CIS-FACTORIAL HepG2 Assay for human Activator Protein 1 (AP-1) (AID 2282931); conditions: HepG2 Attagene cis-factorial AP-1 reporter mRNA; actives raise or lower the signal
How it was run: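 Endogenous transcription-factor activity in human HepG2 liver cells is read through a cis-promoter reporter transcript, sampled 24 h after dosing. Detection uses RT-PCR with capillary electrophoresis; values come from bidirectional fitting relative to DMSO.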

[6] = ATG_AP_2_CIS: Attagene CIS-FACTORIAL HepG2 Assay for human Activator Protein 2 (AP-2) (AID 2282932); conditions: HepG2 AP-2 cis-reporter, Attagene transcription factor profiling; actives raise or lower the signal
How it was run: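 HepG2 cells transiently transfected with cis-element reporter units and exposed for 24 h. Reporter mRNA measured by RT-PCR, FAM labelling, HpaI digestion and capillary electrophoresis. Changes in either direction fitted relative to DMSO.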

[7] = ATG_BRE_CIS: Attagene CIS-FACTORIAL HepG2 Assay for human Bone Morphogenetic Protein (BMP) Response Element (BRE) (AID 2282933); conditions: HepG2 BMP response element reporter, Attagene transcription factor profiling; actives raise or lower the signal
How it was run: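 HepG2 cells transiently transfected with multiplexed cis-element reporter units were dosed with chemical for 24 h. Reporter mRNA was measured by RT-PCR with fluorescent labelling, HpaI digestion and capillary electrophoresis; bidirectional fitting relative to DMSO.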

[8] = ATG_E_Box_CIS: Attagene CIS-FACTORIAL HepG2 Assay for human Enhancer Box (E-box) (AID 2282936); conditions: HepG2 E-box cis-reporter transcription, actives raise or lower the signal
How it was run: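 HepG2 cells transiently transfected with multiplexed cis-element reporter units, dosed 24 h; reporter mRNA quantified by RT-PCR, 6-FAM labelling, HpaI digestion and capillary electrophoresis. E-box (USF1) signal fitted bidirectionally vs DMSO.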

[9] = ATG_M_61_CIS: Attagene CIS-FACTORIAL HepG2 Assay for M61 Transcription Factor (Internal Marker) (AID 2282937); conditions: HepG2 Attagene CIS-FACTORIAL M61 internal marker reporter; actives raise or lower the signal
How it was run: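 Cells were transfected with reporter units under cis-regulatory promoters, treated with chemicals for 24 h, then lysed for RNA. Reporter transcripts were quantified by RT-PCR and capillary electrophoresis, and activity was fitted bidirectionally against DMSO.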

[10] = ATG_EGR_CIS: Attagene CIS-FACTORIAL HepG2 Assay for human Early Growth Response 1 (EGR1) (AID 2282938); conditions: HepG2 Attagene CIS-FACTORIAL EGR reporter mRNA; actives raise or lower the signal
How it was run: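 Endogenous TF activity in HepG2 liver cells was gauged through cis-promoter reporter constructs transiently transfected. After 24 h dosing, reporter mRNA was quantified by RT-PCR and capillary electrophoresis, and curves fitted in both directions versus DMSO.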

[11] = ATG_M_19_CIS: Attagene CIS-FACTORIAL HepG2 Assay for M19 Transcription Factor (Internal Marker) (AID 2282939); conditions: HepG2 Attagene CIS-FACTORIAL M19 internal marker reporter; actives raise or lower the signal
How it was run: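 HepG2 cells transiently transfected with cis-regulated multiple reporter transcription units were dosed for 24 h; reporter mRNA was quantified by RT-PCR, 6-FAM primer-extension labelling, HpaI digestion and capillary electrophoresis, with bidirectional fitting against DMSO baseline.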

[12] = ATG_Ets_CIS: Attagene CIS-FACTORIAL HepG2 Assay for human Erythroblast Transformation Specific (ETS) (AID 2282941); conditions: HepG2 ETS cis-reporter transcription, actives raise or lower the signal
How it was run: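 HepG2 cells transiently transfected with cis-promoter reporter transcription units were dosed for 24 h; reporter mRNA was measured by RT-PCR, 6-FAM primer extension, HpaI digestion and capillary electrophoresis, with bidirectional fitting against DMSO baseline.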

[13] = biological target: Hepatocyte nuclear factor 3-beta (Homo sapiens) (UniProt Q9Y261); experiment: ATG_FoxA2_CIS: Attagene CIS-FACTORIAL HepG2 Assay for human Forkhead box A2 (FOXA2) (AID 2282942); conditions: HepG2 cis-reporter transcription factor activity, 24 h; actives raise or lower the signal
Sequence of Hepatocyte nuclear factor 3-beta (Homo sapiens) (Q9Y261 whole entry, looked up): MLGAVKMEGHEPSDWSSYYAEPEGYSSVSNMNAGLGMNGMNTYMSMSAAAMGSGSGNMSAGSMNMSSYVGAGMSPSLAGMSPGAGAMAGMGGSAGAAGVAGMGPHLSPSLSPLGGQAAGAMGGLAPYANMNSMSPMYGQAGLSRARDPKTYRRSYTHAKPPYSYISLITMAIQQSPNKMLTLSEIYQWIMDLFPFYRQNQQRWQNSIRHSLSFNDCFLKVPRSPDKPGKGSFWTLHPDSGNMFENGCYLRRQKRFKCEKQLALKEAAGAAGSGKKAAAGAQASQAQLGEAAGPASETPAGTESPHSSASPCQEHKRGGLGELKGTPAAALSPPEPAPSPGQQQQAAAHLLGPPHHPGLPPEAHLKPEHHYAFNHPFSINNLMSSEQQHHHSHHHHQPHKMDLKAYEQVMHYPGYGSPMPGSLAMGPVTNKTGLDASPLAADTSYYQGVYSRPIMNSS
How it was run: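 Endogenous transcription factor activity was read in HepG2 cells carrying transiently transfected cis-promoter reporter units. After 24 h dosing, reporter mRNA was quantified by RT-PCR and capillary electrophoresis, and values fitted bidirectionally versus DMSO.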

[14] = ATG_FoxO_CIS: Attagene CIS-FACTORIAL HepG2 Assay for human Forkhead box O (FoxO) (AID 2282943); conditions: HepG2 Attagene cis-reporter, FoxO element, mRNA; actives raise or lower the signal
How it was run: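 Read-out: fluorescence of 6-FAM-labelled reporter cDNA fragments resolved by capillary electrophoresis. Transiently transfected HepG2 cells were dosed for 24 h; activity fitted in both directions relative to DMSO controls.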

[15] = ATG_GATA_CIS: Attagene CIS-FACTORIAL HepG2 Assay for human GATA Binding Protein (AID 2282944); conditions: HepG2 GATA cis-element reporter, Attagene multiplex mRNA; actives raise or lower the signal
How it was run: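 HepG2 cells transiently transfected with multiplexed cis-element reporter units reflecting endogenous transcription factor activity; reporter mRNA measured after 24 h dosing by RT-PCR, 6-FAM labeling, HpaI digestion and capillary electrophoresis. Bidirectional fitting versus DMSO baseline.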

[16] = ATG_GLI_CIS: Attagene CIS-FACTORIAL HepG2 Assay for human Zinc Finger Protein GLI1 (AID 2282945); conditions: HepG2, Attagene cis-factorial reporter mRNA, GLI element; actives raise or lower the signal
How it was run: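 Transiently transfected HepG2 cells report endogenous transcription factor activity via cis-element-driven reporter units. After 24 h compound exposure, reporter mRNA was measured by RT-PCR with capillary electrophoresis; bidirectional fitting against DMSO baseline.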

[17] = biological target: Retinoic acid receptor alpha (Homo sapiens) (UniProt P10276); experiment: ATG_DR5_RAR_CIS: Attagene CIS-FACTORIAL HepG2 Assay for human Retinoic Acid Receptor Alpha (RARE), DR5 submotif (AID 2282934); conditions: HepG2 Attagene cis-factorial RARE DR5 reporter, mRNA; actives raise or lower the signal
Sequence of Retinoic acid receptor alpha (Homo sapiens) (P10276 whole entry, looked up): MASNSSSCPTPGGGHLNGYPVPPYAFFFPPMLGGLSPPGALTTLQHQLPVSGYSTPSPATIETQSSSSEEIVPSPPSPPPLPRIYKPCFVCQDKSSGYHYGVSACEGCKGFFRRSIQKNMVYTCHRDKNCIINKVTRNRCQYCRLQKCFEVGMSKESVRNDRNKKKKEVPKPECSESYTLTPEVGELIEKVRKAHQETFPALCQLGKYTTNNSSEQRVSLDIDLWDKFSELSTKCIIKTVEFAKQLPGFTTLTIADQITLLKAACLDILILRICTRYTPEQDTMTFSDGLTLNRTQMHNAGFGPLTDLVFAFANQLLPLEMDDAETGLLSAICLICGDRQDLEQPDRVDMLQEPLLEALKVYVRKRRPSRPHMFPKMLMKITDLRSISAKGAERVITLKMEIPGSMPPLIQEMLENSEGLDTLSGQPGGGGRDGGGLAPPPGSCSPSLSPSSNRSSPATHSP
How it was run: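 Read-out: DR5-driven reporter transcript measured by RT-PCR, 6-FAM primer extension, HpaI digest and capillary electrophoresis. Human HepG2 liver cells carry transiently transfected cis-element reporter constructs; dosing lasts 24 h. Gain or loss of signal fitted against DMSO baseline.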

[18] = biological target: Transcription factor E2F1 (Homo sapiens) (UniProt Q01094); experiment: ATG_E2F_CIS: Attagene CIS-FACTORIAL HepG2 Assay for human E2F Transcription Factor 1 (AID 2282935); conditions: HepG2 Attagene cis-reporter, E2F reporter RNA transcripts; actives raise or lower the signal
Sequence of Transcription factor E2F1 (Homo sapiens) (Q01094 whole entry, looked up): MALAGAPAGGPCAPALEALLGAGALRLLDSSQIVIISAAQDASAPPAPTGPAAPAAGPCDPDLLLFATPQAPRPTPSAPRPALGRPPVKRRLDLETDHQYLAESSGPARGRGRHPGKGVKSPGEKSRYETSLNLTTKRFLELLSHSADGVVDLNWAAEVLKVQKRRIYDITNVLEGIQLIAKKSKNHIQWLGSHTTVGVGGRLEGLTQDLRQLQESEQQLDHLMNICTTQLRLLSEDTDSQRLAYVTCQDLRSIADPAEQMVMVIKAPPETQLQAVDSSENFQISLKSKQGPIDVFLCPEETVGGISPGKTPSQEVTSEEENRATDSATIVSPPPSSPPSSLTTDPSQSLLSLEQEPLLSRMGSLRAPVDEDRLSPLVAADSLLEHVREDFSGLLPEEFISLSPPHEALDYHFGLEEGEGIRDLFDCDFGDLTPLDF
How it was run: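 Endogenous E2F1 activity read through cis-promoter reporter units transfected into HepG2. After 24 h compound treatment, reporter mRNA measured by RT-PCR, HpaI digestion and capillary electrophoresis. Bidirectional fit versus DMSO.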

[19] = biological target: Aryl hydrocarbon receptor (Homo sapiens) (UniProt P35869); experiment: ATG_Ahr_CIS: Attagene CIS-FACTORIAL HepG2 Assay for human Aryl Hydrocarbon Receptor (Ahr) (AID 2282930); conditions: HepG2 AhR cis-factorial reporter transcription; actives raise or lower the signal
Sequence of Aryl hydrocarbon receptor (Homo sapiens) (P35869 whole entry, looked up): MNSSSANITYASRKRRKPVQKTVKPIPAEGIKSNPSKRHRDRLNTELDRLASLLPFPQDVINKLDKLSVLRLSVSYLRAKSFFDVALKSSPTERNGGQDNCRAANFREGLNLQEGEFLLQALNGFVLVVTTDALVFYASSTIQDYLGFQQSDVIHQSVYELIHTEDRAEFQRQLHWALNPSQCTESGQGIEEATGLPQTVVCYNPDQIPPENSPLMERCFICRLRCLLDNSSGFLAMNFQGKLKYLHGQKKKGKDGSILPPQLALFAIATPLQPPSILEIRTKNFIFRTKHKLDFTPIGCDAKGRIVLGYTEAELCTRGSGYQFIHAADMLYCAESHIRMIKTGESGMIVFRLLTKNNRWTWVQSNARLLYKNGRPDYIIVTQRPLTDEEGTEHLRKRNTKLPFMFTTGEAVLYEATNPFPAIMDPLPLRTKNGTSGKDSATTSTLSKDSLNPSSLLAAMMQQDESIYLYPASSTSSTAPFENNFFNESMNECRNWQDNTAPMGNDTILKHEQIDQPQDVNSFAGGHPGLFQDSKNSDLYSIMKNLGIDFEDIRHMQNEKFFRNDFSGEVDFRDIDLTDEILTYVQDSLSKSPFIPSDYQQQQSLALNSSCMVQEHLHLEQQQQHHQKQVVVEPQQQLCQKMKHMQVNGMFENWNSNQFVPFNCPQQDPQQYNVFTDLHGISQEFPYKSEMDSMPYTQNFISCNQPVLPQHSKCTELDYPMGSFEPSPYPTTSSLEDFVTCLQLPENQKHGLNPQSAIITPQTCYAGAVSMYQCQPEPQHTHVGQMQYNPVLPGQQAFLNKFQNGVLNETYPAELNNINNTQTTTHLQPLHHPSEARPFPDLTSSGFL
How it was run: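 Read-out: reporter mRNA quantified by RT-PCR with fluorescent primer extension and capillary electrophoresis. Human HepG2 liver cells carried transfected cis-promoter reporter units and were exposed to chemical for 24 h; gain or loss fitted relative to DMSO.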

Measured: AC50

CCCCCC(=O)CC
not listed: [17] | [18] | [19]
inactive: all other assays above

COC(CC(C)CCCC(C)(C)O)OC (stereo unspecified)
not listed: [19]
inactive: all other assays above

Cc1c(OCC(F)(F)F)ccnc1CS(=O)c1nc2ccccc2[nH]1 (stereo unspecified)
active: [4] 134 µM | [19] 1.28 µM | [7] 153 µM | [10] 27.8 µM
not listed: [5] | [8]
inactive: all other assays above
